The values below come from PubChem BioAssay (Tox21).

Results filed as inconclusive are left out. Values without a mark were called inactive. The source made the active and inactive calls. Unless noted, the call rests on the fitted dose curve; in most records, active means well fitted curve in the direction sought with a large enough effect in the repeat runs; inconclusive means weak or mixed curves; inactive means no such curve, though single readings can be large; an effect the other way counts as inactive or inconclusive.

The target in experiment [1] is Retinoic acid receptor RXR-alpha (Homo sapiens) (UniProt P19793). Briefly: qHTS assay to identify small molecule agonists of the RXR signaling pathway (AID 1159527; calls by dose curve; further: nearly all actives have a fitted effect of over 35% in size; further: potency means the concentration at half of the fitted maximal effect). Put shortly:
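Reporter activation is measured as beta-lactamase activity via FRET substrate cleavage (emission 460/530 nm) in HEK 293T cells expressing an RXR-alpha-driven bla construct, following 16 hr compound exposure at 37 C.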

Experiment [2] in a line: qHTS assay to identify small molecule agonists of the RXR signaling pathway - cell viability counter screen (AID 1159529). Further: series mostly up to about 77 µM; nearly all actives have a fitted effect of over 50% in size. Put shortly:
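Tox21 10K compounds were tested for cytotoxicity against GeneBLAzer RXR-alpha HEK 293T cells grown in 2% charcoal-stripped FBS. Exposure lasted 16 hr at 37 C, 5% CO2; viability read by CellTiter-Glo luminescence.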

The nature of experiment [3]: qHTS assay to identify small molecule antagonists of the retinoid acid receptor (RAR) signaling pathway - cell viability counter screen (AID 1159551). Further: nearly all actives have a fitted effect of over 35% in size. The procedure, abridged:
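C3RL4 RARE-luciferase cells, 1,000/well, incubated overnight, then dosed with compound plus 1 uM retinol (final). After 6 hr at 37 C, viability read by CellTiter-Glo ATP luminescence following 30 min at room temperature.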
(In general: Quantitative high-throughput screening tests each substance at several concentrations.)

Experiment [4] in a line: qHTS assay to identify small molecule antagonists of the retinoic acid receptor (RAR) signaling pathway (AID 1159552; further: nearly all actives have a fitted effect of over 50% in size). Put shortly:
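Overnight-plated C3RL4 reporter cells get compound, then retinol to 1 uM final; plates sit 6 hr at 37 C, 5% CO2. A luciferase reagent is added and light output recorded after 30 min at room temperature.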

Experiment [5] is described as follows: qHTS assay to identify small molecule agonists of the retinoic acid receptor (RAR) signaling pathway (AID 1159553). Put shortly:
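C3RL4 RARE-luciferase cells were seeded at 1,000/well and grown overnight at 37 C, then exposed to compounds for 6 hr at 37 C, 5% CO2. Luciferase reagent was added and luminescence was read after 30 min at room temperature.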

A short description of experiment [6]: qHTS assay to identify small molecule antagonists of the estrogen related receptor (ERR) signaling pathway from Tox21 library - cell viability counter screen (AID 1224834). Further: nearly all actives have a fitted effect of over 30% in size. The procedure, abridged: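 ERR reporter cells, 2,000 per well, rested 6 h, then exposed to compound in DMSO for 17.5 hours at 37 C. Viability read as fluorescence after 30 min with CellTiter-Fluor.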

Experiment [7] addresses Luciferin 4-monooxygenase (Photinus pyralis) (UniProt P08659). Briefly: qHTS assay to identify small molecule inhibitors of firefly luciferase (AID 1224835). Further: series mostly up to about 120 µM; nearly all actives have a fitted effect of over 25% in size. Put shortly:
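Quantitative HTS format; KM concentrations of both substrates. Purified P. pyralis FLuc activity quantified from luminescence images.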

Experiment [8] can be described thus: qHTS assay to identify small molecule agonists of the constitutive androstane receptor (CAR) signaling pathway - cell viability counter screen (AID 1224836). Further: series mostly up to about 92 µM; nearly all actives have a fitted effect of over 45% in size. The procedure, abridged:
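Fluorescence from CellTiter-Fluor indicates live cells after 23 h exposure. The human hepatoma line expresses hCAR and a CYP2B6-2.2kb reporter. Incubation medium contains 0.75 uM PK11195 (final).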

Experiment [9] can be described thus: qHTS assay to identify small molecule antagonists of the constitutive androstane receptor (CAR) signaling pathway - cell viability counter screen (AID 1224837). Further: series mostly up to about 92 µM; nearly all actives have a fitted effect of over 45% in size. Put shortly: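 HepG2 cells stably carrying hCAR and CYP2B6-2.2kb reporter, stimulated with 50 nM CITCO and compounds at 15 concentrations for 23 h at 37 C. Viability measured by CellTiter-Fluor fluorescence.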

Experiment [10] concerns the target Nuclear receptor subfamily 1 group I member 3 (Homo sapiens) (UniProt Q14994). Briefly: qHTS assay to identify small molecule antagonists of the constitutive androstane receptor (CAR) signaling pathway (AID 1224838). Further: nearly all actives have a fitted effect of over 40% in size. The procedure, abridged: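 HepG2 cells stably carrying hCAR and a CYP2B6-2.2kb luciferase reporter, seeded 4 hrs before compound (15 concentrations). Stimulated with 50 nM CITCO for 24 hr at 37 C. ONE-Glo luminescence read after 30 min at room temperature.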

Experiment [11] has the same target. The experiment is described as follows: qHTS assay to identify small molecule agonists of the constitutive androstane receptor (CAR) signaling pathway (AID 1224839). Further: series mostly up to about 92 µM; nearly all actives have a fitted effect of over 15% in size. The procedure, abridged:
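Stable hCAR/CYP2B6-2.2kb HepG2 line in DMEM with 10% FBS; compounds (15 concentrations) and 0.75 uM PK11195 final, 24 h at 37 C/5% CO2, then ONE-Glo luminescence after 30 min.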

A short description of experiment [12]: qHTS assay to identify small molecule antagonists of the estrogen related receptor signaling pathway with the pleiotropic PPARgamma coactivator (PGC) from Tox21 10K library - cell viability counter screen (AID 1224840; active means well fitted cell-killing curve with a large enough effect in the repeat runs, not every such curve was filed as active; further: nearly all actives have a fitted effect of over 40% in size). Put shortly: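 PGC/ERR cells (2,000/well) plated 6 h, then compound-treated for 17.5 h at 37 C. Viability measured by CellTiter-Fluor fluorescence after 30 min at 37 C, multiplexed with the pathway assay.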

Experiment [13] deals with Thyrotropin receptor (Homo sapiens) (UniProt P16473). Briefly: qHTS assay to identify small molecule agonists of the thyroid stimulating hormone receptor (TSHR) signaling pathway (AID 1224843; calls by dose curve; further: nearly all actives have a fitted effect of over 45% in size). The procedure, abridged: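 TSHR-expressing HEK293 cells (800 per well) were exposed to compounds for 30 min at room temperature. cAMP was then detected by HTRF competition with cAMP-d2 and anti-cAMP cryptate, read after 1 h at room temperature. Fifteen concentrations, triplicate.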

Experiment [14] in a line: qHTS assay to identify small molecule agonists of H2AX (AID 1224845; active means well fitted activation curve with a large enough effect in the signal ratio in the repeat runs, not every such curve was filed as active; the % refers to the signal ratio). Put shortly:
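Wild-type CHO-K1 cells plated overnight, then exposed 3 hr at 37C to compounds at 15 concentrations (0.76% DMSO). Lysed, then HTRF anti-pH2AX(S139)-cryptate/anti-H2AX-d2 detection after 24 hr at room temperature; emissions 665 and 620 nm.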

The nature of experiment [15]: qHTS assay to identify small molecule agonists of the hypoxia (HIF-1) signaling pathway (AID 1224846; active means well fitted activation curve with a large enough effect in the signal ratio in the repeat runs, not every such curve was filed as active; the % refers to the signal ratio). The procedure, abridged:
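HRE-bla ME-180 beta-lactamase reporter cells in medium with 0.5% dialyzed FBS, pre-incubated 5 h then exposed to compounds 17 h at 37C, 5% CO2; reporter induction read with CCF4-AM FRET substrate.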

The nature of experiment [16]: qHTS assay to identify small molecule agonists of H2AX - cell viability counter screen (AID 1224847; calls by dose curve; further: top concentration of the series differs between compounds; nearly all actives have a fitted effect of over 30% in size). The procedure, abridged: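 Viability of CHO-K1 (wild type) cells after 3 hr compound exposure was measured by CellTiter-Glo luminescence.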
Experiment [17] in a line: qHTS assay to identify small molecule agonists of the hypoxia (HIF-1) signaling pathway - cell viability counter screen (AID 1224844; calls by dose curve; further: nearly all actives have a fitted effect of over 50% in size). The procedure, abridged: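 HRE-bla ME-180 cells, 2,000/well in 0.5% dialyzed FBS medium, treated 17 h at 37C with compounds. Viability read in the same wells as the bla reporter, by CellTiter-Glo luminescence after 30 min at room temperature.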

Sequence of Luciferin 4-monooxygenase (Photinus pyralis) (P08659 whole entry, looked up): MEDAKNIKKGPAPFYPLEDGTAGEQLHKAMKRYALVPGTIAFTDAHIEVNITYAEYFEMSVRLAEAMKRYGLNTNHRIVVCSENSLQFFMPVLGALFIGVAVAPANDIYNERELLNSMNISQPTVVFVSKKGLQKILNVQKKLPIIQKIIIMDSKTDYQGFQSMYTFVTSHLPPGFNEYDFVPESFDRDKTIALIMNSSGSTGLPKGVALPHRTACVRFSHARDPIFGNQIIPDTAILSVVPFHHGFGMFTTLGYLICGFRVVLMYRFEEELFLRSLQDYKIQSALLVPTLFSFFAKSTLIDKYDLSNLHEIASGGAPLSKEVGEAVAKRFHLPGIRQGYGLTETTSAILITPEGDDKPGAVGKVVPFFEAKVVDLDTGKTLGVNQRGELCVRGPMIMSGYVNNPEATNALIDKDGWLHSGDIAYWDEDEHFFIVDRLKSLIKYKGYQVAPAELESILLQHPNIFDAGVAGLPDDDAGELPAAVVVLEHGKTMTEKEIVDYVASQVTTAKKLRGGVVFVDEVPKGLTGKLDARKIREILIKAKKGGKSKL
Sequence of Thyrotropin receptor (Homo sapiens) (P16473 whole entry, looked up): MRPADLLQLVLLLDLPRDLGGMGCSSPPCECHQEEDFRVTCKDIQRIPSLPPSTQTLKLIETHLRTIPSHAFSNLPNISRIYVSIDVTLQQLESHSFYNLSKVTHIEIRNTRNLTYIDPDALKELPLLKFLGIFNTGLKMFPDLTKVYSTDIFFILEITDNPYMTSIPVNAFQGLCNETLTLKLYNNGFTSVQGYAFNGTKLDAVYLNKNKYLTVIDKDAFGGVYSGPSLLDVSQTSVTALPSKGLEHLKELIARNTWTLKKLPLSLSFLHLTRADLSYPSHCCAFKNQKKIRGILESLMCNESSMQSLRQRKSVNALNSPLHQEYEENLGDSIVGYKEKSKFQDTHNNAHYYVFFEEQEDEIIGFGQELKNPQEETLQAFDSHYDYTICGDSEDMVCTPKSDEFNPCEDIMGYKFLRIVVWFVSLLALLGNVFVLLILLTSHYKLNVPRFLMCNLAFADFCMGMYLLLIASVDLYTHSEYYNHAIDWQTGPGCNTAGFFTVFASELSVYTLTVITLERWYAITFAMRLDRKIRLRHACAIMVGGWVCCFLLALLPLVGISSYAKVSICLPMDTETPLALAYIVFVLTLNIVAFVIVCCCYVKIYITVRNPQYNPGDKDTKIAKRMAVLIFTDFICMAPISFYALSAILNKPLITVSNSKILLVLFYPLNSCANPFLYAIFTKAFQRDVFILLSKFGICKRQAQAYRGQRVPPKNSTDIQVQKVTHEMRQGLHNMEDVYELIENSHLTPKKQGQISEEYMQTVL
Sequence of Retinoic acid receptor RXR-alpha (Homo sapiens) (P19793 whole entry, looked up): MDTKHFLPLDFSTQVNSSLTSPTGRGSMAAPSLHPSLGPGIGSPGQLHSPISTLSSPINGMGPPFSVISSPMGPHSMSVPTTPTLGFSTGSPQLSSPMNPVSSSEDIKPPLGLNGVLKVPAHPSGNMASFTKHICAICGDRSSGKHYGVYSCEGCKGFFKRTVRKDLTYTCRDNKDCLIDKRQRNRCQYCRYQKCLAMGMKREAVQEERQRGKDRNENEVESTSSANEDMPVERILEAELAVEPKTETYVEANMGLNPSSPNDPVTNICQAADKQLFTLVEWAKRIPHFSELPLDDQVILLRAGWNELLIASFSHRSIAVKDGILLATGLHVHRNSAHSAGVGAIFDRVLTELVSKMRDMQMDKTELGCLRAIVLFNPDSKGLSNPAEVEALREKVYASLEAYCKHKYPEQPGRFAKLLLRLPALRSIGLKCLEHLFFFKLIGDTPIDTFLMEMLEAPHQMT
Sequence of Nuclear receptor subfamily 1 group I member 3 (Homo sapiens) (Q14994 whole entry, looked up): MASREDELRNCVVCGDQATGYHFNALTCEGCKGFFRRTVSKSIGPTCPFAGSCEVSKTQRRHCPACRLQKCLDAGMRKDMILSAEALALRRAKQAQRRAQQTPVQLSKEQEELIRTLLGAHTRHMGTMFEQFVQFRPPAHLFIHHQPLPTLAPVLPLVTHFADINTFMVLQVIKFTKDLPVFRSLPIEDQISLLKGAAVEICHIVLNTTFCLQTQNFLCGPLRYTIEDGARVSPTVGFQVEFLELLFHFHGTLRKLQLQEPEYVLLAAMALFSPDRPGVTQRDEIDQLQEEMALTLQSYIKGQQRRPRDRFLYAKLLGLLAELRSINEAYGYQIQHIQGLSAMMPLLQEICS

`CC(C)CO`: the Potency entry in [1], in experiment [5], in experiment [7], in experiment [10] and in [11] was “inactive” throughout. Moreover, the result in [2], in [3], in [4], in experiment [6], in [8] and in experiment [9] was inactive. Also, the call in experiment [12], in experiment [13], in [14], in experiment [15] and in [16] was inactive.
On to `O=C1CCCCO1`, for which the Potency entry in experiment [1], in experiment [5], in experiment [7], in experiment [10] and in [11] was “inactive” in each case. In addition, the outcome in [2], in [3], in experiment [4], in [6], in experiment [8] and in experiment [9] was inactive. The call in experiment [12], in experiment [13], in [14], in experiment [15] and in experiment [16] was inactive.
For the compound `COc1cc(/C=C/C(N)=O)cc(OC)c1OC`, the Potency result in [1], in [5] and in experiment [7] was “inactive” in each case. Moreover, the result in [2], in experiment [3], in [4], in experiment [6], in experiment [8] and in [9] was inactive. The compound was called inactive in experiment [12], in experiment [13], in [17], in experiment [14], in experiment [15] and in [16].
Take `O=C(NCN1CCOCC1)c1cnccn1`: the Potency result in experiment [1], in experiment [5] and in [7] was “inactive” each time. The compound was classed as inactive in experiment [2], in [3], in [4], in [6], in [8] and in experiment [9]. For the same compound, the result in [12], in experiment [17], in [14], in experiment [15] and in [16] was inactive.
Take `CCCCSCCCC`: the Potency in experiment [1] was 21.9 µM (active). Also, the outcome in [2], in experiment [3], in experiment [4], in [6], in [8] and in experiment [12] was inactive. In addition, the call in [13], in [17], in experiment [14], in [15] and in experiment [16] was inactive. Further, the Potency result in experiment [5], in experiment [7] and in experiment [11] was “inactive” throughout.
In the case of `O=C(Cn1ccnc1[N+](=O)[O-])NCc1ccccc1`, the Potency entry in experiment [1], in experiment [5], in experiment [7], in [10] and in [11] was “inactive” in each case. The call in experiment [2], in [3], in experiment [4], in experiment [6], in experiment [8] and in [12] was inactive. In addition, the result in experiment [13], in experiment [17], in experiment [14], in experiment [15] and in [16] was inactive.
On to `CC(=O)O[C@H]1C[C@@H]2CC[C@@]1(C)C2(C)C`, for which the Potency result in [1], in experiment [5], in experiment [7] and in [10] was “inactive” in each case. For the same compound, the compound was classed as inactive in experiment [2], in experiment [3], in experiment [4], in experiment [6], in experiment [8] and in experiment [9]. Moreover, the compound was called inactive in experiment [12], in experiment [13], in [17], in experiment [14], in experiment [15] and in experiment [16].
Take `N#Cc1cscn1`: the Potency result in experiment [1], in experiment [5], in experiment [7] and in experiment [10] was “inactive” throughout. Moreover, the call in [2], in experiment [3], in experiment [4], in experiment [6], in [8] and in [9] was inactive. In addition, the compound was called inactive in experiment [12], in experiment [13], in [17], in experiment [14], in experiment [15] and in experiment [16].
Regarding `C=CCSSCCC`, the Potency result in [1], in experiment [5], in experiment [7] and in [11] was “inactive” in each case. In addition, the call in experiment [2], in experiment [3], in experiment [4], in experiment [6], in experiment [8] and in [9] was inactive. The call in [12], in [13], in experiment [17], in experiment [14], in experiment [15] and in [16] was inactive.
